# Screening data from PubChem.
# The sample as a whole holds a higher share of hits than the screen did.
# Pf Dd2 growth: inhibitors of Plasmodium falciparum Dd2 growth; 120,000 tested, 4.3% active; P. falciparum Dd2 growth, SYBR Green, 72 h; AID 1347417; Potency, µM (top dose mostly 28.9 µM), actives largely listed as inhibitors; active means well fitted inhibition curve with a large enough effect; further: nearly all actives have a fitted effect of over 65% in size
#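 Readout: SYBR Green fluorescence, 485 nm excitation, 535 nm emission, after ~16 h lysis at 37C. Before that, Dd2-infected red cells (2.5% hematocrit) grew 72 h with compound, 29 uM top final concentration.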
# Numbers stand for hits; n = inactive; [ ] = remark or other dose.
SMILES,Pf Dd2 growth
Cc1cc(C)c(NC(=O)CN2C(=O)c3cccnc3Sc3ccccc32)c(C)c1,n
CCc1nc2c(c(-c3ccc(O)cc3)n1)CN(Cc1ccc(F)cc1)CC2,n
COc1cc(OC)cc(-c2onc(C)c2C(=O)NCc2ccccc2)c1,n
CCc1cccc(-n2c(=O)c3cccnc3n2CC(=O)NCc2ccc(C)cc2)c1,1.1µM
O=C(c1ccccn1)N1CCCC2(CC(c3ccccn3)=NO2)C1 (centres undefined),n
CC(C)c1cc(C(=O)N2CCn3nc(C(=O)Nc4ccccc4)cc3C2)n[nH]1,n
CC(C)c1ncc(C(=O)N2CCCC(CCc3ccccc3F)C2)c(=O)[nH]1 (centres undefined),n
c1ccc(OCc2noc(-c3ccc(NC4CCSC4)nc3)n2)cc1 (centres undefined),10µM
CN1C[C@H]2CN(Cc3cn(C)c4ccccc34)CCN2C1=O,n
O=C(CN1C(=O)NC2(CCCCC2)C1=O)Nc1ccc(F)c(Cl)c1,n
c1ccc2sc(CCCn3cc(-c4cncnc4)nn3)nc2c1,n
O=C(c1ccc(C(F)(F)F)cc1)N1CCn2c(nn(-c3ccc(Cl)cc3)c2=O)C1,n
O=C(NCCc1nc2ccccc2n1Cc1ccc(Cl)cc1)c1ccccc1,n
COc1ccc(C(=O)N2[C@@H]3CC[C@H]2CC(NC(=O)c2ccncc2)C3)cc1 (some centres undefined),n
Cc1ncc2c(c1CNC(=O)CCn1c(=O)[nH]c3ccccc31)CCNC2,n
CN(C)c1nc2c(c(N3C[C@H]4CNC[C@@]4(C(=O)O)C3)n1)CCCC2,n
CCc1nc2c(c(-c3ccc(O)cc3)n1)CCN(C(=O)Nc1ccc(Cl)cc1)CC2,n
COC(=O)c1ccc(OCC2c3cc(OC)c(OC)cc3CCN2C(=O)COc2ccc(Cl)cc2)cc1 (centres undefined),10µM
FC(F)(F)c1ccc2nc([C@H]3CCN(CC4CC4)C3)[nH]c2c1,12.6µM
CCN(CC)C(=O)CC[C@H]1CNC(=O)[C@@H]2[C@@H](CCN2C(C)C)N1C,n
CCN(CC)Cc1ccc2c(c1)CNCCO2,n
COCCOC1CCN(C(=O)Cc2cccc(OC)c2)CC1,n
COc1cccc(N2C(=O)NC(=NC3CCCCC3)C23CCN(C(=O)c2ccc(C)cc2)C3)c1 (centres undefined),n
CN1CCCCCC(O)c2cc(C(=O)NCCN3CCOCC3)ccc21 (centres undefined),n
O=C(NCCN1CCN(c2ccccc2F)CC1)C1COc2ccccc2C1 (centres undefined),n
SMILES,Pf Dd2 growth
COCC(=O)NC[C@H]1C[C@@H]2CCN1C[C@@H]2CN1CCC(C)CC1,n
O=C(c1cccc(C(F)(F)F)c1)N1CCCN(c2nnc3ccc(Cl)cn23)CC1,n
O=C(C1CCCC1)N1CCc2nc(-c3ccc(Cl)cc3)nc(-c3ccccc3)c2C1,n
O=C1CC2(CCN([S+](=O)([O-])c3cccs3)CC2)Oc2ccccc2N1c1ccccc1,n
COc1ccc(-c2noc([C@@H](C)NC(=O)c3nc4ccccc4[nH]3)c2C(=O)O)cc1,n
Cc1cc(CN2CCC(N3CCNC3=O)CC2)no1,n
CCOC(=O)c1nc(Nc2ccc(C(C)=O)cc2)c2ccccc2n1,n
O=S(=O)(c1cccc(Cl)c1)c1nnn2c1nc(NC1CCCC1)c1sccc12,13µM
COCCN1CC2CN(C(=O)CCCc3ccccc3)CC(C1)O2,11µM
O=C1CCN(Cc2ccc(F)cc2F)CCCCCCN1,n
COc1ccc(-c2noc([C@@H]3CCCN3C(=O)Cc3ccc(F)cc3)n2)cc1OC,n
O=C(C1CCCC1)N1Cc2ccccc2NC(=O)C12CCNCC2,n
COCCOC1CCOC2(CCN(C(=O)Cc3ccccc3)CC2)C1 (centres undefined),n
COc1ccc(C(=O)N2CCCN(S(C)(=O)=O)C(c3ccccc3)CC(=O)NCC2)c(OC)n1 (centres undefined),n
Cc1nc(CC2CCN(C(=O)CCc3cc4n(n3)CCCNC4)CC2)no1,n
CCN(CC)c1ccc(C2Nc3ccccc3-c3cc(C)nn32)cc1 (centres undefined),n
COC(=O)[C@@H]1Cc2c([nH]c3ccccc23)[C@H]2C[C@@H](NCCN3CCOCC3)C[C@@H](c3ccc(F)cc3)N21,n
COCCOCC1(CNC(=O)C2CCOCC2)C[C@@H](O)[C@@H](O)C1 (some centres undefined),n
CCS(=O)(=O)c1ncc(Cl)c(C(=O)Nc2c(C(=O)Nc3cccc(C)c3)oc3ccccc23)n1,n
CC1CCC(NC(=O)Cn2ncc3c4ccccc4n(Cc4ccc(F)cc4)c3c2=O)CC1 (centres undefined),n
CN(CC1CCOC1)C(=O)c1ccc(F)cc1Cl (centres undefined),n[5.79 µM]
O=C(c1cnn2c1CN([S+](=O)([O-])c1cccc(C(F)(F)F)c1)CC2)N1CCOCC1,n
O=C(c1ccsc1)N1CCC(N2C(=O)C(O)C23CCCCC3)CC1 (centres undefined),n
CC(C)NC(=O)N1CCN(C2CCNCC2)C(=O)C1,n
Cc1ccc(NC(=O)C2CCN(S(=O)(=O)c3cccc4nsnc34)CC2)cc1F,n
SMILES,Pf Dd2 growth
O=C(Cn1cccc1-c1nc(-c2ccccc2)no1)NCc1ccccc1Cl,10µM
COCc1ccc2c(c1)c(OC(C)(C)C(=O)Nc1ccccc1)nn2Cc1cccnc1,n
CC(C)N1C(=O)C(CC(N)=O)=C2CCCCC21 (centres undefined),n
CN1C(=O)CCC2(CNC(=O)C3CCCC3)CCC=C12 (centres undefined),n
FC(F)(F)c1ccc2nc([C@H]3CCN(C4CCCCC4)C3)[nH]c2c1,7.94µM
CCc1ccc(S(=O)(=O)c2nnn3c2nc(Nc2ccc(F)cc2)c2cc(Cl)ccc23)cc1,1.26µM
CC(C)C(=O)N1CCC(Cc2ccc(C(N)=O)cc2)CC1,n
Cn1c(=O)[nH]cc(CC(=O)N2CCC3(CC(=O)NC3=O)C2)c1=O (centres undefined),n
CCOc1ccc(N2CC(NC(=O)Cc3cccs3)CC2=O)cc1 (centres undefined),n
COc1cc(OC)c(Nc2c3c(nc4nc(-c5cccs5)nn24)CCCC3)cc1Cl,11µM
CCCNC(=O)C1COC2(CCN(C(=O)c3ccccc3Cl)CC2)N1C(=O)c1cccc(F)c1 (centres undefined),n
C=CCNc1ncnc2c1CCN(C(=O)Cc1c[nH]c(=O)[nH]c1=O)CC2,n
O=C(NC1CC1)c1cc(C2CC2)nc2onc(C3CCNC3)c12 (centres undefined),n
CC(=O)N1CCc2c(sc3c2c(=O)n(-c2ccccc2)c(=O)n3Cc2cccc(C(F)(F)F)c2)C1,10µM
COc1ccc(N2CCN(C(=O)CN3C(=O)NC4(CCOCC4)C3=O)CC2)cc1,n
O=C(Nc1ccc2ncnc(N3CCCC3)c2c1)c1ccc(F)cc1Cl,n
